# Measurements reported in PubChem BioAssay AID2708 (National Center for Advancing Translational Sciences (NCATS), 2010).
# Some of the results follow. Results filed as inconclusive are left out. A number with no mark means an inactive call. Activity calls are given as the source filed them. The call rests on the fitted dose curve; in most records, active means well fitted inhibition curve with a large enough effect; inconclusive means small, poorly fitted or top-dose-only effect; inactive means no such curve, though single readings can be large or run the other way. Peptide text beside a SMILES is read from it. * marks the point of attachment. Bz = O=C(c1ccccc1)*
# Target: ATP-dependent DNA helicase Q1 (Homo sapiens) (UniProt P46063)
# Assay: Confirmation qHTS Assay for Inhibitors of RecQ-Like Dna Helicase 1 (RECQ1); further: nearly all actives have a fitted effect of over 45% in size
# Conditions: RECQ1 helicase DNA unwinding, fluorescence; series mostly up to 229 µM; activity change, negative = inhibition: at the top concentration
# Text: Survival of cells and the faithful propagation of the genome depend on elaborate mechanisms of detecting and repairing DNA damage. Treatment of advanced cancer relies on radiation therapy or chemotherapy, which kill cancer cells by causing extensive DNA damage. It is often found, that cancer cells develop resistance to therapy through enhanced activity of DNA repair functions; this has led to an increased interest in developing drugs that interfere with DNA repair, which could sensitize cancer cells to conventional therapy.
# This validation qHTS assay pertains to human RECQ1, which is important in resolving abnormal DNA structures formed during replication or homologous recombination. Shutting down the expression of RECQ1 leads to chromosomal instability and higher radiation sensitivity in cultured cells.
# The validation assay was a fluorescence quenching based kinetic qHTS for RECQ1 Helicase DNA unwinding. The activity was measured as ATP-dependent separation of a 20-bp DNA duplex extended by 30-nt single-stranded tails (forked duplex). The forked DNA substrate was tagged with rhodamine fluorophore (carboxytetramethyl rhodamine, TAMRA) and BHQ-2 (Black Hole Quencher 2) dark quencher. Strand separation results in an increase in the fluorescence of TAMRA (excitation 525 nm, emission 598 nm). This substrate construct operates in a red-shifted region where very few compound library members have been noted to fluoresce (PubChem AIDs 593 and 594). An additional feature of the assay is the inclusion of 2.5 ug/ml poly (dIdC), to reduce interference by compounds such as DNA intercalators, a major source of false inhibitors.
# Opher Gileadi, Structural Genomics Consortium, University of Oxford
# Screening Center PI: Austin, C.P.
# Screening Center: NIH Chemical Genomics Center [NCGC]
# Three uL of reaction buffer (25 mM Tris-HCl (pH 8.0), 5 mM NaCl, 2 mM MgCl2, 1mM DTT, 0.01% Tween- 20, and 2.5 ug/ml poly(dI-dC), including enzyme (50 nM RECQ1T1), were dispensed into a 1536-well Greiner black assay plate via solenoid-valve based nanoliter dispensers. Compounds (23 nl each in columns 5-48) and control (23 nl each in column 2 as dose-response) were transferred via a Kalypsys pintool equipped with a 1536-pin array. The plates were incubated for 15 min at room temperature, and then 1 ul of substrates (200 nM DNA and 2 mM ATP, final concentrations) was added to start the reaction. The plate was transferred into a ViewLux high-throughput CCD imager where the reaction progress was measured in a discontinuous kinetic mode (two reads spaced 2 hours apart, with intermediate room temperature incubation of the covered assay plate) by using standard red-fluorescence optics (excitation filter 525 nm, emission filter 598 nm). Enzyme-free and vehicle (DMSO) controls were included for signal normalization.
# On the % scale 0 is the no-effect control and ±100 the full control effect; potency means the concentration at half of the fitted maximal effect.
# Sequence of ATP-dependent DNA helicase Q1 (Homo sapiens) (P46063 whole entry, looked up): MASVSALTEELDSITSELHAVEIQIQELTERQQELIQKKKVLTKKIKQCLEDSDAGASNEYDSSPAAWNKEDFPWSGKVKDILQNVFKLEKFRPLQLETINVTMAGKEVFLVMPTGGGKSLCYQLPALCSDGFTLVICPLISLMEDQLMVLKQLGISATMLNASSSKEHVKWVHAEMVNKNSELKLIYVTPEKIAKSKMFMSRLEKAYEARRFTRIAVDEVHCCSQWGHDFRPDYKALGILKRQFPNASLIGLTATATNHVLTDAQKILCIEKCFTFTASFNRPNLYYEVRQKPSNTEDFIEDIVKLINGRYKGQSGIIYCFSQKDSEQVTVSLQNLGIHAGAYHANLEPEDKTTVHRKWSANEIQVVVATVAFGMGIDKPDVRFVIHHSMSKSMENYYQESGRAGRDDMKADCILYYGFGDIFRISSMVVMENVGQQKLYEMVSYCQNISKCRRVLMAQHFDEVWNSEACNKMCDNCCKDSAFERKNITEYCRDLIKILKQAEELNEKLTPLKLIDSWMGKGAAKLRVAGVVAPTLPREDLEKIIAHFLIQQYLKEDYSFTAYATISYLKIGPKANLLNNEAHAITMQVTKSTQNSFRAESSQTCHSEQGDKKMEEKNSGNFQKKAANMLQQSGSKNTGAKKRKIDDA
Compound,"activity change, negative = inhibition",Potency
O=C(NCc1ccccc1)C1=C[C@@H](C2CCCCC2)C[C@@H](OCc2ccc(CO)cc2)O1,-5.77% [at 114 µM],–
CC1(C)OC2CC(=O)OC[C@@]23C1CC(=O)[C@]1(C)C3CC[C@@]2(C)C(c3ccoc3)OC(=O)C3O[C@@]321 (some centres not stated),0.401%,–
Oc1ccc(N=Cc2sc3ccccc3c2Cl)cc1,-1.16% [at 114 µM],–
CC(=O)Nc1ccc(Nc2c3ccccc3nc3ccccc23)cc1,–,22.4 µM (active)
Cc1ccccc1NC(=O)CN1C(=O)N/C(=C\c2cccn2-c2cccc(C(=O)O)c2)C1=O,–,31.6 µM (active)
O=C(NC(Cc1c[nH]c2ccccc12)C(=O)O)/C(=C/c1ccco1)NC(=O)c1ccccc1 (configuration not stated),3.08%,–
O=C(N/N=C/c1sc(N2CCCCC2)nc1-c1cccs1)c1cccnc1,4.33% [at 114 µM],–
Cc1ccc(C)n1C(Cc1ccccc1)C(=O)O (configuration not stated),–,22.4 µM (active)
c1ccc(CSc2nnc(-c3ccco3)c(-c3ccco3)n2)cc1,–,39.8 µM (active)
O=C(NC(Cc1ccccc1)C(=O)N1CCCC1C(=O)O)c1ccccc1 (stereo not drawn) (Bz-Phe-Pro-OH; configuration not given here),1.28%,–
CC(C)(O)c1ccccc1CC[C@H](SCC1(CC(=O)O)CC1)c1cccc(/C=C/c2ccc3ccc(Cl)cc3n2)c1,–,40.8 µM (active)
CC1Cc2ccccc2N1C(=O)CSc1nnc(-c2ccc(S(=O)(=O)N3CCCC3)cc2)n1C (configuration not stated),7.7%,–
O=C(CCn1nnc2ccccc2c1=O)N[C@@H](Cc1c[nH]c2ccccc12)C(=O)O,2.77%,–
O=C(O)CCn1c(SCc2cc(=O)n3ccccc3n2)nc2ccsc2c1=O,1.05%,–
COc1ccc(-c2nc3c(c(SCC(=O)Nc4ccc(C(=O)O)cc4)n2)Cc2ccccc2O3)cc1,–,2.89 µM (active)
COc1cc(C2C(C(=O)c3ccc(C)o3)=C(O)C(=O)N2CCc2ccccc2)ccc1O (configuration not stated),11.1%,–
O=C(c1cc2c(s1)CCC2)N1CCN(c2ccccc2)CC1,–,39.8 µM (active)
